# Reference: PubChem BioAssay AID504715 (Sanford-Burnham Center for Chemical Genomics, 2011)
# The other results are listed elsewhere or left out. Unmarked numbers belong to inactive results.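 The calls were made as follows: active = compounds giving 40% or more inhibition at 20 µM in any one of the three replicates; inactive = the rest.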
# Target: Uracil-DNA glycosylase (Escherichia coli (strain K12)) (UniProt P12295)
# Test: E. coli UDG inhibitors, confirmation, counter-screen for APOBEC3G inhibitor project, biochemical, single concentration, fluorescence, FAM/TAMRA oligo (AID 504715);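 also: plate controls were DMSO wells with UDG and oligo for no effect and DMSO wells lacking both for full effect; inhibitors lower the FAM signal released by uracil excision and alkaline cleavage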
# Settings: UDG counterscreen, at 20 µM, hits give high values
# Uracil-DNA glycosylase (Escherichia coli (strain K12)), sequence (P12295 whole entry, looked up): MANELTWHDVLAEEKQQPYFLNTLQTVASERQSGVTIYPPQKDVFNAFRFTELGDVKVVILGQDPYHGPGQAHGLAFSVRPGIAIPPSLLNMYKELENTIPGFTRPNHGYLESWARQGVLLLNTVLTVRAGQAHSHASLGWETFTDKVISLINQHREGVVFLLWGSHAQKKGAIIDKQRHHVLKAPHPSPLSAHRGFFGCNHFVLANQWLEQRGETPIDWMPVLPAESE
row,Structure (SMILES),inhibition [%]
1,CC(=O)N1CC[n+]2c(-c3ccc([N+](=O)[O-])cc3)csc21,-1.28
2,Cc1ccc(C(=O)c2c(NC(=O)c3ccccc3)sc(C)c2C)cc1,2.57
3,COc1ccccc1-n1c(-c2cc(-c3ccco3)[nH]n2)n[nH]c1=S,-3.83
4,COC(=O)c1cccc(-n2[nH]nnc2=S)c1,-3.23
5,O=C1C=CC(=O)N1c1ccc(N2CCCCC2)cc1,-1.51
6,O=c1[nH]c2ccccc2n2c(-c3ccccc3)nnc12,-5.75
7,Fc1ccccc1/C=N/n1c(-c2cccnc2)n[nH]c1=S,0.6
8,S=c1[nH]nc2c3c4c(sc3ncn12)CCCC4,-7.25
9,Cc1cc(C)c2c(-c3ccc(F)cc3)c(C#N)c(=O)n(C)c2n1,-3.68
10,CCOc1ccc(NC(=O)c2ccc(NC(=O)COC(=O)c3ccc(NC(=O)CC#N)cc3)cc2)cc1,2.3
11,Cc1noc(C)c1CSc1nc2cc(S(=O)(=O)N3CCOCC3)ccc2o1,1.21
12,Fc1ccc(Nc2nnns2)cc1,3.44
13,Cc1nc([N+](=O)[O-])nn1C12CC3CC(CC(Br)(C3)C1)C2,2.58
14,CCC(CC)c1nnc(NC(=O)C2CCN(C(=O)c3ccco3)CC2)s1,4.07
15,Cc1cc(-c2n[nH]c(=S)n2/N=C/c2ccco2)n[nH]1,2.12
16,CCOc1cc(C(=S)N2CCOCC2)ccc1O,-2.88
17,Cc1ccc(NC(=O)c2sc3nc(N)c(C#N)cc3c2N)cc1,-3.69
18,Cc1n[nH]c(=S)n1/N=C/c1ccc(Br)o1,-0.61
19,COc1cccc(C(=O)CC(=O)C(=O)Nc2ccc([N+](=O)[O-])cc2C)c1,3.46
20,S=c1[nH]nc(NCCc2ccccc2)s1,-0.78
21,Cc1cc(-c2n[nH]c(=S)n2-c2ccc(C)c(C)c2)no1,-3.59
